Assay outcomes as filed in PubChem.
In the library only some 5.7% were active in any assay of this set; here they are far more common.
IL1B secr inh – blocks inflammasome-driven IL-1 beta release | THP-1 LPS/ATP IL-1B secretion, AlphaLISA, 16 h; hits give low values | activity change, % at 57.5 µM | actives 4.7% (n = 360,000) | AID 743279; in the data active means activity change below about -50%; inconclusive means mostly about -30% to -49%; further: on the % scale 0 is the no-effect control and ±100 the full control effect
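Secreted IL-1B measured by AlphaLISA bead assay after 16 h compound exposure of THP-1 cells; compounds (final up to 57.5 uM) added 1 h before LPS (250 ng/mL) and ATP (1.25 mM) stimulation; lower signal means less secretion.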
HepG2 viability – counter-screen for TGF-b inhibitors: cytotoxicity in HepG2 cells | AID 588856 | HepG2 CAGA-GFP viability, ATP luminescence, 18 h | actives 0.76% (n = 410,000) | Potency, µM (highest dose often 46.1 µM), for the others: at the highest dose activity change, negative = cytotoxicity, hits mostly cytotoxic; further: potency means the concentration at half of the fitted maximal effect
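HepG2 CAGA-GFP cells (1000/well, DMEM with 1% FBS) received compound, then TGF-beta at 500 pg/mL final, and were incubated 18 hours at 37 degrees C. Viability was read by CellTiter-Glo luminescence. Media-only wells were set as complete cell-killing and DMSO as no toxicity.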
TGFb inhibitor – inhibitors of TGF-b signaling | HepG2 CAGA-GFP TGF-b/SMAD3 reporter, GFP fluorescence, 18 h; TGF-beta stimulated, 500 pg/mL final | Potency, µM (series often up to 46.1 µM), without a hit: at the highest dose activity, negative = inhibition, actives largely listed as inhibitors | actives 1.2% (n = 410,000); further: potency means the concentration at half of the fitted maximal effect; on the % scale 0 is the no-effect control and ±100 the full control effect; nearly all actives have a fitted effect of over 65% in size
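First, reporter cells (HEPG2 CAGA-GFP) rested 2 h at 37 degrees C. Next, compounds were pinned in and TGF-beta added to 500 pg/mL final. After 18 h, GFP was imaged per cell and summed per well.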
ATXN viability – viability counter-screen for ATXN expression inhibitors; S2 cells (HEK-293 line with an ATXN2-luciferase reporter) viability, CellTiter-Fluor protease fluorescence, 24 h; Potency, µM (highest dose often 56.7 µM), actives largely listed as cytotoxic; actives 0.49% (n = 400,000); further: potency means the concentration at half of the fitted maximal effect; nearly all actives have a fitted effect of over 40% in size
ATXN2 expr inh – ATXN2 expression inhibition; actives 0.72% (n = 360,000); Potency, µM (highest dose often 57 µM), for the others: at the top dose activity change, negative = inhibition, hits mostly inhibitors; HEK-293 ATXN2-luciferase reporter, luminescence, 24 h; AID 1745845; further: potency means the concentration at half of the fitted maximal effect; on the % scale 0 is the no-effect control and ±100 the full control effect; nearly all actives have a fitted effect of over 55% in size
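qHTS (up to 57 uM final) was run with 24 h compound exposure of reporter cells at 37 °C. Each well was multiplexed: SteadyGlo luminescence measured ATXN2-luciferase expression after a fluorogenic Gly-Phe-AFC viability readout (25 uM final).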
An asterisk follows results filed as active; i = inactive; ? = inconclusive; nt = not tested or not shown. Unless noted, the call rests on the fitted dose curve; in most records, active means well fitted curve in the direction sought with a large enough effect; inconclusive means small, poorly fitted or top-dose-only effect, or another doubt; inactive means no such curve, though single readings can be large; an effect the other way counts as inactive or inconclusive.

SMILES	IL1B secr inh	HepG2 viability	TGFb inhibitor	ATXN viability	ATXN2 expr inh
O=C1C=CC(=O)N1c1ccc(OC(F)F)cc1	-91.4*	-94.6%	?	nt	?
COc1ccc2cc(CNc3ccc(OC)c(OC)c3)c(=O)n(CC(=O)Nc3ccc(C)cc3)c2c1	nt	-8.0%	14.1%	?	-0.4%
COc1ccc(C(NC(=O)C2CCN(CCOc3ccc(Cl)cc3)CC2)c2cccs2)cc1 (stereo unspecified)	-71.2*	-61.0%	?	?	-23.7%
Cc1nnsc1S(=O)c1ccc(F)cc1 (stereo unspecified)	-50.3*	1.7%	-0.4%	i	17.4%
O=C1c2ccc3c4c(ccc(c24)C(=O)N1c1cccc(O)c1)C(=O)N(c1cccc(O)c1)C3=O	-13.3	4.47µM*	3.98µM*	?	nt
CC(C)Nc1nc(NCc2ccccc2)c2sccc2n1	-101.2*	-21.0%	?	?	?
COc1ccc(OC)c(NC(=O)Nc2nc(C(N)c3ccccc3Cl)cs2)c1 (stereo unspecified)	-51.2*	-41.6%	-20.8%	?	?
CCOC(=O)[C@]12CCCC=C1N(CCc1ccc(OC)c(OC)c1)C(=O)[C@H](CC(=O)NCCCCc1ccccc1)C2	-56.9*	nt	nt	nt	nt
CC1=NN(C(=O)c2csc(C)c2)C(O)(C(F)(F)F)C1 (stereo unspecified)	13.0	-71.2%	-5.6%	i	4.6%
CCOC(=O)c1c(NC(=O)C(C)N2CCN(C(=O)c3ccco3)CC2)sc2c1CCCC2 (stereo unspecified)	-56.8*	-79.2%	?	?	?
O=C(c1ccc(CSc2nc3ccncc3n2Cc2ccccc2)cc1)N1CCCCCC1	nt	-19.7%	?	?	-2.4%
COc1cc(C(=O)NCc2ccc3c(c2)CCN3C(=O)c2ccc(Cl)cc2)cc(OC)c1OC	nt	-28.5%	?	nt	nt
O=C(Nc1ccc(-c2nc3ccccc3o2)cc1)c1ccc(N2CCOCC2)c([N+](=O)[O-])c1	-16.2	-35.9%	?	i	-8.8%
CCOCCCNC(=O)C(c1ccc(C)cc1)N(Cc1ccc2c(c1)OCO2)C(=O)c1ccc(NC(C)=O)cc1 (stereo unspecified)	nt	1.7%	17.8%	i	-7.3%
COC(=O)c1c(NC(=O)C2CCCCC2)sc2c1CCN(C(C)C)C2	-29.7	7.7%	8.9%	i	-7.8%
CCOc1ccc(CCNC(=O)Cn2ncc3c(=O)oc4ccc(C)cc4c32)cc1	nt	-1.8%	-9.3%	nt	nt
CC1=C(C(=O)OCC2CCCO2)C(c2ccccc2)NC(=O)N1 (stereo unspecified)	6.6	-9.3%	1.0%	i	-6.1%
COc1cc(F)ccc1-c1csc(C(O)(c2ccccc2)C(F)(F)F)n1 (stereo unspecified)	?	22.4µM*	?	?	?
CSc1ccc(Cn2c(C)c(C(=O)NCc3ccco3)sc2=O)cc1	-101.3*	-0.4%	19.6%	i	-2.8%
Nn1cc(-c2ccccc2)nc1SCC(=O)N1CCN(S(=O)(=O)c2ccc3ccccc3c2)CC1	-50.7*	-12.9%	?	i	-7.9%
Cc1ccc(C(=O)C(OC(=O)CNC(=O)COc2ccccc2C)c2ccccc2)cc1 (stereo unspecified)	nt	3.2%	4.6%	nt	nt
COc1ccccc1-c1nnc(N)s1	-9.7	18.6%	5.1%	i	-4.2%
CCCCN(C)CCCNC(=O)CN1C(=O)CSc2ccc(S(=O)(=O)N3CCOCC3)cc21	-96.0*	-10.7%	-6.6%	i	-5.8%
CC1Cc2ccccc2N1C(=O)c1ccc(N2CCCC2)c([N+](=O)[O-])c1 (stereo unspecified)	-81.7*	-40.3%	-25.4%	i	?
CN(C)C1(CNC(=O)C2CCC(=O)N(Cc3ccc(Cl)cc3)C2)CCCCC1 (stereo unspecified)	-6.6	14.1µM*	2.1%	i	nt
SMILES	IL1B secr inh	HepG2 viability	TGFb inhibitor	ATXN viability	ATXN2 expr inh
CCOc1ccc(CC(=O)Nc2c(C(=O)c3ccccc3)oc3ccc(OC)cc23)cc1OCC	nt	-17.8%	-1.0%	i	13.3%
CN(C)CCN(C(=O)c1ccc2ccccc2c1)c1nc2c(F)cc(F)cc2s1	-4.1	-5.4%	-3.4%	i	nt
Cc1c(N)nc(C(CC(N)=O)NCC(N)C(N)=O)nc1C(=O)NC(C(=O)NC(C)C(O)C(C)C(=O)NC(C(=O)NCCc1nc(-c2nc(C(=O)NCCCN[C@@H](C)c3ccccc3)cs2)cs1)C(C)O)C(O[C@@H]1O[C@@H](CO)[C@@H](O)[C@H](O)[C@@H]1O[C@H]1O[C@H](CO)[C@@H](O)[C@H](OC(N)=O)[C@@H]1O)c1cnc[nH]1 (stereo partly specified)	nt	nt	nt	i	nt
Cc1cc(C)nc(Nc2nc3ccccc3o2)n1	-76.0*	0.5%	6.2%	i	4.0%
C=CC[N+]1([C@H]2C[C@H]3[C@@H]4CC[C@H]5C[C@H](O)[C@@H](N6CCOCC6)C[C@]5(C)[C@@H]4CC[C@]3(C)[C@H]2OC(C)=O)CCCC1	nt	nt	nt	nt	1.0%
O=C(Cn1cnc([N+](=O)[O-])c1)c1ccc(Cl)cc1	12.1	-0.4%	-2.2%	i	7.7%
Cn1c(SCCOc2ccccc2)nnc1-c1ccc(NC(=O)CCc2ccccc2)cc1	nt	-18.0%	-14.6%	nt	nt
CCOC(=O)c1cccc(NS(=O)(=O)c2cc(-c3cnc(C4CC4)o3)ccc2C)c1	nt	-49.0%	17.8µM*	?	-31.6%
CCOC(=O)COc1c(Cl)cc(C2NC(=S)NC(c3ccccc3)=C2C(C)=O)cc1OC (stereo unspecified)	-95.3*	-33.6%	?	i	5.0%
COc1ccc(S(=O)(=O)Nc2ccc3c(c2)N(C(C)=O)CCC3)cc1F	nt	-20.8%	-46.5%	nt	nt
O=C(CCl)N1c2ccccc2Sc2c1ccc1ccccc21	-102.2*	-104.7%	0.0%	nt	-1.3%
COc1cc2c(cc1Cl)/C(=C\CCN(C)C)c1ccccc1S2	-102.6*	-101.8%	?	?	-36.6%
OC(CNCc1ccc(Cl)cc1)(c1ccccc1)c1ccc(F)cc1 (stereo unspecified)	-67.4*	-39.8%	?	i	-14.8%
COc1ccc2c(c1)c1c(c(=O)n(-c3ccc(C)cc3)c(=O)n1CC(=O)N1CCCC1)n2C	nt	-3.0%	-2.0%	nt	nt
Cc1ccc(C(=O)CSc2nc(C)cc(C)c2C(N)=O)cc1	-52.1*	7.9%	-6.8%	i	14.9%
COc1cccc2sc(N(CCCN(C)C)C(=O)c3ccc(S(=O)(=O)N4CCCc5ccccc54)cc3)nc12	-50.3*	-99.5%	?	?	?
O=[N+]([O-])c1cc(F)c2cccnc2c1O	30.2	15.8µM*	?	?	nt
C=CCOc1ccc(CN(C)C(=O)c2ccc(CNS(=O)(=O)c3ccc(C)c(C)c3)cc2)cc1	-55.0*	-16.7%	?	i	-19.5%
CCCC1(C)Nc2ccccc2-c2nc3ccccc3n21 (stereo unspecified)	-0.7	-30.4%	-0.1%	i	56.4%
CCN(CC)C(=O)C1=C(C)Nc2nc3ccccc3n2C1c1ccc(Br)cc1 (stereo unspecified)	nt	-2.1%	0.2%	i	10.5%
COc1ccc(OC)c(CC2C(=O)Nc3ccc(Br)cc32)c1 (stereo unspecified)	nt	-52.6%	?	nt	nt
CC(C)CC(=O)Nc1nnc(SCc2cc(=O)n3ccccc3n2)s1	nt	-5.9%	-12.7%	nt	nt
